# Only some compounds are listed: those with a hit (about 11% of all), similar ones and a draw of the others.
# HP1b binding inh: inhibitors of HP1-beta chromodomain binding to methylated histone tails. AlphaScreen HP1-beta / biotin-H3K9me3 peptide binding. Potency, µM (highest dose often 114 µM), hits mostly inhibitors. 390,000 compounds, 0.56% hits. AID 540317; note: nearly all actives have a fitted effect of over 70% in size
# Target sequence (P83916 whole entry, looked up): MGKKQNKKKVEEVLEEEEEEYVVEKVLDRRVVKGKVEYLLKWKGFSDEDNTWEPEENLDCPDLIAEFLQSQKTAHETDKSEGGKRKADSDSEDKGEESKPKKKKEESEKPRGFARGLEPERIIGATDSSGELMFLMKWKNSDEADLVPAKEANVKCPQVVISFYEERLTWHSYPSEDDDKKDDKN
#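 Compound inhibition of the preformed complex between 50 nM HP1-beta and 50 nM biotinylated H3K9me3 peptide was read by AlphaScreen. Buffer was PBS pH 7.4 with 0.01% Tween-20. Incubations ran 30 min at room temperature, with 10 ug/mL donor/acceptor beads.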
# JMJD2A Tudor: blocks the human JMJD2A Tudor domain | 390,000 compounds, 4.4% hits | Potency, µM (titrated, usually from 114 µM), actives largely listed as inhibitors | AlphaScreen JMJD2A-Tudor / H3K4me3 peptide binding | AID 504339; note: nearly all actives have a fitted effect of over 50% in size
# BAZ2B inh: BAZ2B (human) inhibition. Q9UIF8. 360,000 compounds, 4.4% hits. Potency, µM (titrated, usually from 114 µM), hits mostly inhibitors. AlphaScreen BAZ2B-H3K14Ac peptide displacement; note: nearly all actives have a fitted effect of over 60% in size
#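 Inhibition is scored as reduced AlphaScreen emission. The BAZ2B/b-H3(5-23)K14Ac complex (50 nM each) in PBS pH 7.4, 0.01% Tween-20 meets compound (up to 110 uM) for 30 min at RT before bead addition.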
# G9a block: blocks human histone lysine methyltransferase G9a; G9a H3K9 monomethylation, AlphaScreen, 2 h; Potency, µM (highest dose often 102 µM), actives largely listed as inhibitors; 350,000 compounds, 8.8% hits; AID 504332; note: nearly all actives have a fitted effect of over 75% in size
# Target sequence (Q96KQ7 913-1193 limits assumed): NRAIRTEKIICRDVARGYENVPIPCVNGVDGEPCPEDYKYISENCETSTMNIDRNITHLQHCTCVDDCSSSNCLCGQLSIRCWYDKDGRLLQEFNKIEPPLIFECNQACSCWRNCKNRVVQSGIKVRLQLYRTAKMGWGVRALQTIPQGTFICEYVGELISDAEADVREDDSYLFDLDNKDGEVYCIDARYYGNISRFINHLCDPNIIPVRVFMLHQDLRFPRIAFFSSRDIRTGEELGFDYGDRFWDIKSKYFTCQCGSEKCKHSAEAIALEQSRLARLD
#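 Chemiluminescent proximity detection of H3K9 monomethylation, read after 10 min bead incubation in the dark. Reaction: 20 nM G9a, 500 nM biotin-H3K9 peptide, 20 uM SAM cofactor, 2 h, room temperature, following 15 min enzyme-compound preincubation.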
# L3MBTL1 inh: L3MBTL1 (human) inhibition. Q9Y468. AlphaScreen L3MBTL1–H3K9me1 peptide binding. Potency, µM (top dose mostly 57.1 µM), actives largely listed as inhibitors. 230,000 compounds, 0.66% hits; note: nearly all actives have a fitted effect of over 60% in size
#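 AlphaScreen proximity signal between nickel-chelate acceptor and streptavidin donor beads (final 10 ug/mL) reports binding of 50 nM L3MBTL1 to 75 nM biotin-H3 K9me1 peptide; complex incubated with compounds 30 min at room temperature; cefsulodin titration as control.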
# Hits are given with their value; 0 = inactive; ? = inconclusive; - = not tested or not shown; [ ] = dose if it differs, or a comment. Calls come from the whole dose curve; as a rule, active = well fitted inhibition curve with a large enough effect; inconclusive = small, poorly fitted or top-dose-only effect; inactive = no such curve, though single readings can be large or run the other way.
SMILES,HP1b binding inh,JMJD2A Tudor,BAZ2B inh,G9a block,L3MBTL1 inh
COc1ccc(/C=N/N=C/c2ccc(OC)cc2)cc1,0,0,0,0,-
Cn1ccc(C(=O)NC(=S)N2CCSCC2)n1,?,50µM,0,13µM,0
CC(C)Oc1cccc(-c2cc(C(=O)NC(=S)N(C)c3ccccc3C(=O)O)c3ccccc3n2)c1,?,0,0,22µM,0
COc1ccc2nc(N3C(=O)CNC3=S)sc2c1,0,0,0,0,-
CC(=O)c1c(C)[nH]c(C(=O)CSc2nnc(NC3CC3)s2)c1C,0,0,0,50µM,0
CCN1CCc2nc(N)sc2C1,0,0,0,12.6µM,0
O=C(Nc1cc(Br)c(O)c(Br)c1)c1cccc(NC(=O)c2ccco2)c1,0,0,50µM,40µM,0
Cc1ccc(C(=O)Nc2nnc(S(=O)(=O)N(C)Cc3ccc(Cl)cc3)s2)cc1,0,0,0,0,-
Nc1ccccc1Sc1nc2ccccc2[nH]1,?,28µM,40µM,7.1µM,?
CCCCOc1ccc(-c2nonc2NC(=O)c2ccco2)cc1,0,0,0,0,-
Cc1cccc(-c2noc(-c3ccc(NCc4ccccc4)c([N+](=O)[O-])c3)n2)c1,0,0,0,0,-
Cc1ccc(S(=O)(=O)N/N=C\c2cc3c(cc2Br)OCO3)cc1,0,0,0,0,0
COc1ccc(N2CCN(CCNC(=O)c3ccc4c(c3)[nH]c(=S)n3c5ccccc5nc43)CC2)cc1,0,?,?,50.1µM,0
CCc1ccc2nc(N3CCC(C(=O)NCCC(C)C)CC3)sc2c1,0,0,0,14µM,-
Cc1ccc(C(C[N+](=O)[O-])c2c(C)[nH]n(-c3ccccc3)c2=O)cc1 (centres undefined),0,0,?,?,0
Oc1c(Br)cc(/C=N/Nc2ccc(Cl)nn2)cc1Br,?,?,50.1µM,39.8µM,-
O=C(c1ccccc1)c1c[nH]c(C(=O)NNc2ccccc2)c1,0,0[11.4 µM],0,10µM,0
CCc1ccccc1NC(=O)Cn1nc(CC)n2c(cc3sccc32)c1=O,0,0,0,0,-
COc1ccc(N2CC(C)Cn3c2nc2c3c(=O)n(Cc3ccccc3)c(=O)n2C)c(OC)c1 (centres undefined),0,?,?,6.31µM,-
CN(C)c1ccc(-c2nc3ccccc3n2C)cc1,0,0,?,?,0
Cc1cc(-c2ccccc2)nc(N/N=C/c2ccc(N(C)C)cc2)n1,?,35µM,-,-,-
COc1ccc(NC(=O)Nc2ccc(Cc3ccncc3)cc2)c(OC)c1,?,?,50µM,?,0
CC(=O)/C=C\c1ccccc1OC(=O)c1cc2ccccc2oc1=O,0,0,0,-,0
CC[C@]1(c2cccc(C)c2)C(=O)N(C(=O)OC)N1C(=O)OC,0,0,0,39.8µM,0
CN(C)c1ncc2nc(-c3cccc(C#N)c3)c(=O)n(C[C@H]3CCCO3)c2n1,-,-,-,0[0.501 µM],-
SMILES,HP1b binding inh,JMJD2A Tudor,BAZ2B inh,G9a block,L3MBTL1 inh
CCN(CC)C(=O)c1sc(NC(=O)Cc2ccccc2)c(C#N)c1C,0,0,0,0,0
Cc1ccc(N(CC(=O)N2CCN(c3cccc(Cl)c3)CC2)S(=O)(=O)c2c(C)noc2C)cc1,0,0,-,0,-
CC(C)c1nc(SCC(=O)c2ccc(F)cc2)c2ccccc2n1,0,0,0,40µM,0
CC1CCN(C(=O)CCNS(=O)(=O)c2ccc(Br)cc2)CC1,0,0,0,0[12.7 µM],0
COc1ccc(CCNC(=O)c2ccc(Nc3nc4ccccc4n4nnnc34)cc2)cc1OC,0,0,0,0,-
Cc1ccc(C(=O)C(NC(=O)c2ccco2)Nc2sc3c(c2C(N)=O)CCCC3)cc1 (centres undefined),-,-,?,13µM,0
CC(C)c1nc(SCC(=O)Nc2ccc(N(C)C)cc2)c2ccccc2n1,0,?,?,8.9µM,0
CCOC(=O)C1=C(N)Oc2ccc(Br)cc2C1C(C#N)C(=O)OCC (centres undefined),-,-,-,0,-
Cc1ccc(NC(=O)Cn2c(=O)n(CCC(=O)N3CCc4ccccc4C3)c(=O)c3ccccc32)c(C)c1,0,0,0,0,-
COc1cc(OC)c2c(c1C(CCN1CCOCC1)c1ccc(N(C)C)cc1)OC(=O)CC2c1ccc(N(C)C)cc1 (centres undefined),14µM,6.3µM,10µM,0,-
CCCCOC(=O)c1c(C)oc2c1cc(NS(=O)(=O)c1cc(OC)ccc1OC)c1ccccc12,0,0,0,0,-
CC(=O)Nc1ccc(S(=O)(=O)N(C)c2ccccc2)cc1,0,0,0,0,0
Cc1ccc(NC(=O)COC(=O)CCC(=O)c2cccs2)cc1,0,0,0,0,0
O=C1C(=O)N(Cc2cccnc2)C(c2cccc([N+](=O)[O-])c2)/C1=C(\O)c1ccc2c(c1)OCCO2 (centres undefined),0,56.2µM,0,?,-
CC1CCN(CC(=O)Nc2ccccc2-c2ccccc2)CC1,0,0,0,0,0
CCCOC(=O)C1=C(C)NC2=C(C(=O)C(C(=O)OC)C(C)C2)C1c1ccc(N(CC)CC)cc1 (centres undefined),0,0,?,3.55µM,0
CCS(=O)(=O)c1ccc(N=Nc2ccc(O)c3ncccc23)c(OC)c1,50µM,20µM,5.6µM,7.1µM,-
CCOc1ccc(NC(=O)CSc2nc(-c3cccc(Cl)c3)nc3c2Cc2c(CO)cnc(C)c2O3)cc1,0,0,0,0,-
Cc1cccc(C(=O)OCC(=O)NN2C(=O)NC3(CCC(C)CC3)C2=O)c1O (centres undefined),0,?,0,0,0
Cc1ccc(S(=O)(=O)N[C@H](C(=O)Oc2ccc3c(C(F)(F)F)cc(=O)oc3c2)c2ccccc2)cc1,0,28µM,0,3.5µM,0
COc1ccc(C)cc1NC(=O)CSc1ccc(-c2ccco2)nn1,0,?,?,40µM,-
COc1ccc2ccccc2c1/C=N/Nc1cccc(C(=O)O)c1,0,0,?,45µM,-
O=C(NCCCc1cnc[nH]1)NCCCN(Cc1ccc(Cl)c(Cl)c1)c1ccc(Br)cn1,-,50.1µM,-,-,-
O=C(NCCc1ccccc1)c1cnc2sc(N3CCCCCC3)nn2c1=O,0,0,0,0,-
CN(C)S(=O)(=O)c1ccc(C(=O)NCc2ccccc2)cc1,0,0,-,0,0
SMILES,HP1b binding inh,JMJD2A Tudor,BAZ2B inh,G9a block,L3MBTL1 inh
CC(C)c1ccc(C2N=C(N)Nc3nc4ccccc4n32)cc1 (centres undefined),0,0,0,0,-
c1ccc(Cc2nnc3sc(-c4ccc5c(c4)OCCO5)nn23)cc1,0,0,0,10µM,0
COc1ccc(OC)c(NC(=O)NNC(=O)c2cc3occc3[nH]2)c1,0,0,?,50µM,-
Cc1cc(C)c2nc(N(CCN(C)C)C(=O)c3ccc4ccccc4c3)sc2c1,0,40µM,?,40µM,-
Cc1ccc(S(=O)(=O)Nc2ccc(Br)cc2C(NCC(=O)O)c2ccccc2)cc1 (centres undefined),0,0,0,?,0
Cc1ccc(S(=O)(=O)NCc2cn3c(C)csc3n2)cc1,0,0,0,?,-
O=C(NNC1=NCCCCC1)c1ccccc1,0,3.2µM,0,0,0
O=[N+]([O-])c1ccc(Nc2ccc(F)cc2)nc1,0,0,0,0,0
